Sampled rows, rich in hits. Any-hit rate of the full collection: about 19%.
IL1B secr inh: qHTS for Inhibitors of Inflammasome Signaling: IL-1-beta AlphaLISA Primary Screen | THP-1 LPS/ATP IL-1B secretion, AlphaLISA, 16 h; hits give low values | hit rate 4.7% among 360,000 | activity change, % at 57.5 µM; in the data active means activity change below about -50%; inconclusive means mostly about -30% to -49%; further: on the % scale 0 is the no-effect control and ±100 the full control effect
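Secreted IL-1B measured by AlphaLISA bead assay after 16 h compound exposure of THP-1 cells; compounds (final up to 57.5 uM) added 1 h before LPS (250 ng/mL) and ATP (1.25 mM) stimulation; lower signal means less secretion.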
TDP1 inh: qHTS Assay for Inhibitors of Tyrosyl-DNA Phosphodiesterase (TDP1). Tyrosyl-DNA phosphodiesterase 1 (Homo sapiens), Q9NUW8. recombinant TDP1, AlphaScreen DNA substrate cleavage. Potency, µM (top dose mostly 130 µM), without a hit: at the top dose activity change, negative = inhibition, hits mostly inhibitors. hit rate 0.28% among 350,000; further: potency means the concentration at half of the fitted maximal effect; on the % scale 0 is the no-effect control and ±100 the full control effect; nearly all actives have a fitted effect of over 40% in size
Target sequence (Q9NUW8 whole entry, looked up): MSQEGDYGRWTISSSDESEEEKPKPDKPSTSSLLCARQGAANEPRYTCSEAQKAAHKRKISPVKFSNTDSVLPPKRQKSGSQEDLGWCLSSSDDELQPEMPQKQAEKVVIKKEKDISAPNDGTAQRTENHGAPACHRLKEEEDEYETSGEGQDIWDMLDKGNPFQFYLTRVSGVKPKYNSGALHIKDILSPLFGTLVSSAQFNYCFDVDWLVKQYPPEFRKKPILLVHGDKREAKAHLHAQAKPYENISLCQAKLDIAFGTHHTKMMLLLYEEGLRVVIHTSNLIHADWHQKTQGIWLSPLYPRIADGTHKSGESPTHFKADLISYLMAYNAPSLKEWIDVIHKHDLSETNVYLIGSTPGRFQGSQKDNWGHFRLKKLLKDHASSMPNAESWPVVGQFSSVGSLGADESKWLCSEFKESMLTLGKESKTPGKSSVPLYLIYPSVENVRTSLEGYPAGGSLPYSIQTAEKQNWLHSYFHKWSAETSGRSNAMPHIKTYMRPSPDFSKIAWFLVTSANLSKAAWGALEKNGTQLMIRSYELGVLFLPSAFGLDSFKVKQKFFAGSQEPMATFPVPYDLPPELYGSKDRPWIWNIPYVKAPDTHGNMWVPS
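Recombinant E. coli-expressed Tdp1 (1 nM) preincubated with compound 15 min at RT, then 5'-biotin/3'-phosphotyrosine-FITC DNA substrate (15 nM) added for 5 min. AlphaScreen beads (10 ug/ml) added, 10 min RT; tyrosine-FITC cleavage read as signal loss.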
TGFb inhibitor: qHTS for Inhibitors of TGF-b; HepG2 CAGA-GFP TGF-b/SMAD3 reporter, GFP fluorescence, 18 h; TGF-beta stimulated, 500 pg/mL final; Potency, µM (doses to about 46.1 µM), inactives show at the highest dose activity, negative = inhibition, most hits filed as inhibitors; hit rate 1.2% among 410,000; AID 588855, 2011; further: potency means the concentration at half of the fitted maximal effect; on the % scale 0 is the no-effect control and ±100 the full control effect; nearly all actives have a fitted effect of over 65% in size
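First, reporter cells (HEPG2 CAGA-GFP) rested 2 h at 37 degrees C. Next, compounds were pinned in and TGF-beta added to 500 pg/mL final. After 18 h, GFP was imaged per cell and summed per well.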
HepG2 tox: qHTS for Inhibitors of TGF-b: Cytotox Counterscreen; HepG2 CAGA-GFP viability, ATP luminescence, 18 h; hit rate 0.76% among 410,000; Potency, µM (series often up to 46.1 µM), inactives show at the highest dose activity change, negative = cytotoxicity, actives largely listed as cytotoxic; further: potency means the concentration at half of the fitted maximal effect
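CellTiter-Glo luminescence gave cytotoxicity after 18 hours at 37 degrees C. The cells were HepG2 CAGA-GFP in 1% FBS DMEM, stimulated with 500 pg/mL TGF-beta after compound addition. %Activity was normalised to no-cell wells (complete cell-killing) and DMSO (no toxicity), and curves were fitted and classified.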
TDP1 cell CPT: qHTS for Inhibitors of human tyrosyl-DNA phosphodiesterase 1 (TDP1): qHTS in cells in presence of CPT; Potency, µM (top dose mostly 46.2 µM), for inactives: at the top dose activity change, negative = growth inhibition, actives largely listed as inhibitors; chicken DT40 Tdp1-/-;hTDP1 cells + 20 nM CPT, ATP luminescence, 48 h; hit rate 12% among 420,000; further: potency means the concentration at half of the fitted maximal effect; on the % scale 0 is the no-effect control and ±100 the full control effect; nearly all actives have a fitted effect of over 55% in size
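Chicken DT40 Tdp1-/- cells complemented with human TDP1, 400 cells/well, exposed to compounds plus 20 nM camptothecin for at least 48 h at 37 C; viability read as ATP content by CellTiter-Glo luminescence.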
TDP1 cell noCPT: qHTS for Inhibitors of human tyrosyl-DNA phosphodiesterase 1 (TDP1): qHTS in cells in absence of CPT | DT40 Tdp1-/- hTDP1 cells, no CPT, ATP luminescence, 48 h | Potency, µM (series often up to 46.2 µM), without a hit: at the highest dose activity change, negative = growth inhibition, hits mostly inhibitors | hit rate 15% among 420,000; further: potency means the concentration at half of the fitted maximal effect; on the % scale 0 is the no-effect control and ±100 the full control effect; nearly all actives have a fitted effect of over 55% in size
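Chicken DT40 Tdp1-/- cells complemented with human TDP1, screened without camptothecin (DMSO vehicle only), 400 cells/well. Compounds pin-transferred, cells incubated at 37 °C for at least 48 hr. Growth read as ATP-dependent luminescence (CellTiter-Glo, 30 min at RT).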
An asterisk follows results filed as active; [ ] = dose if it differs, or a comment. Unless noted, the call rests on the fitted dose curve; in most records, active means well fitted curve in the direction sought with a large enough effect; inconclusive means small, poorly fitted or top-dose-only effect, or another doubt; inactive means no such curve, though single readings can be large; an effect the other way counts as inactive or inconclusive.

What do the screens show for `CCOC(=O)c1cccc(NC(=O)CSc2nc3cccnc3n2C)c1`?
IL1B secr inh: -53*; TDP1 inh: 7%; TGFb inhibitor: -4%; HepG2 tox: -19%; TDP1 cell CPT: 21µM*; TDP1 cell noCPT: 16µM*

How did NS(=O)(=O)c1cccc(NC(=O)CSc2ncc(C(F)(F)F)cc2Cl)c1 do in these assays?
IL1B secr inh: -111*; TDP1 inh: 4%; TGFb inhibitor: -16%; HepG2 tox: -37%; TDP1 cell CPT: -40%; TDP1 cell noCPT: -29%

What do the screens show for `Nc1ccc(O)c([N+](=O)[O-])c1`?
IL1B secr inh: -5; TDP1 inh: 3%; TGFb inhibitor: -2%; HepG2 tox: -2%; TDP1 cell CPT: -13%; TDP1 cell noCPT: -17%

How did Cc1ccc(OCC(=O)N/N=C/c2cccc3cccnc23)cc1 do in these assays?
IL1B secr inh: 99; TDP1 inh: 3%; TGFb inhibitor: -11%; HepG2 tox: -36%; TDP1 cell CPT: 23µM*; TDP1 cell noCPT: 26µM*

What do the screens show for `O=C(CNC(=O)c1sc2ccccc2c1Cl)NCc1cccc(C(F)(F)F)c1`?
IL1B secr inh: 9; TDP1 inh: -3%; TGFb inhibitor: -11%; HepG2 tox: -3%; TDP1 cell CPT: 0%; TDP1 cell noCPT: -30%

Results for O=C(/C=C/c1c(Cl)nc2ccccn12)N1CCCCC1 ?
IL1B secr inh: -7; TDP1 inh: 4%; TGFb inhibitor: -8%; HepG2 tox: -11%; TDP1 cell CPT: -24%; TDP1 cell noCPT: inconclusive

What do the screens show for `Cn1cnc(S(=O)(=O)NC2CCN(Cc3ccccc3)CC2)c1`?
IL1B secr inh: 3; TDP1 inh: 8%; TGFb inhibitor: 13%; HepG2 tox: 1%; TDP1 cell CPT: 1%; TDP1 cell noCPT: 4%

What do the screens show for `COC(=O)C1=C(CS(=O)(=O)c2ccccc2)NC(=O)NC1c1ccc(O)cc1` (centres undefined)?
IL1B secr inh: -8; TDP1 inh: 0%; TGFb inhibitor: 0%; HepG2 tox: -1%; TDP1 cell CPT: 5%; TDP1 cell noCPT: 0%

What do the screens show for `COc1ccc2[nH]c(=O)c(CNc3cc(C)ccc3C)cc2c1`?
IL1B secr inh: -16; TGFb inhibitor: -3%; HepG2 tox: -22%; TDP1 cell CPT: 15µM*; TDP1 cell noCPT: 15µM*

How did Cc1ccccc1NC(=O)c1ccc(F)c(S(=O)(=O)N(C)Cc2ccccc2)c1 do in these assays?
TDP1 inh: 5%; TGFb inhibitor: -20%; HepG2 tox: -25%; TDP1 cell CPT: inconclusive; TDP1 cell noCPT: 21µM*

How did C[C@H](CO)N1C[C@H](C)[C@H](CN(C)C(=O)Nc2ccc(-c3cccs3)cc2)OCc2cnnn2CCCC1=O do in these assays?
IL1B secr inh: -6; TGFb inhibitor: inconclusive; HepG2 tox: -46%; TDP1 cell CPT: -10%; TDP1 cell noCPT: inconclusive

Results for C/C(=N/NC(=O)C1CCCC1)c1ccc(NC(=O)C(F)(F)F)cc1 ?
TDP1 inh: 1%

What do the screens show for `CCN(CC)CCNC(=O)c1c(C)n(-c2ccccc2)c2cc(Br)c(OC)cc12`?
IL1B secr inh: inconclusive; TDP1 inh: 4%; TGFb inhibitor: inconclusive; HepG2 tox: 20µM*; TDP1 cell CPT: inconclusive; TDP1 cell noCPT: 18µM*

Results for CCOc1ccc(CCNC(=O)c2c3c(nc4ccccc24)C(=O)N(C2CCCCC2)C3)cc1 ?
TDP1 inh: 3%; TGFb inhibitor: 9%; HepG2 tox: -16%; TDP1 cell CPT: 16µM*; TDP1 cell noCPT: 21µM*

What do the screens show for `CCn1cc(C(=O)O)c(=O)c2cc(F)c(N3CCN(C(=S)NC(=O)c4cccc(C)c4)CC3)cc21`?
IL1B secr inh: 25; TGFb inhibitor: 0%; HepG2 tox: 1%; TDP1 cell CPT: -24%; TDP1 cell noCPT: -17%

What do the screens show for `Cc1cc(N2C(=O)C=CC2=O)c([N+](=O)[O-])cc1C`?
IL1B secr inh: -3; TDP1 inh: 6%; TGFb inhibitor: inconclusive; HepG2 tox: -77%; TDP1 cell CPT: 0.82µM*; TDP1 cell noCPT: 1.8µM*

Results for Cc1cccnc1Sc1c([N+](=O)[O-])ncn1C ?
IL1B secr inh: -11; TDP1 inh: 1%; TGFb inhibitor: -17%; HepG2 tox: -3%; TDP1 cell CPT: -10%; TDP1 cell noCPT: 2%

What do the screens show for `Cn1c(SCC(=O)N2c3ccccc3Sc3ccccc32)nc2ccccc21`?
IL1B secr inh: inconclusive; TDP1 inh: 3%; TGFb inhibitor: -9%; HepG2 tox: 12%; TDP1 cell CPT: inconclusive; TDP1 cell noCPT: inconclusive

How did CCOC(=O)c1ccc2c(c1)N(Cc1ccccc1C)C(=O)c1ccccc1S2=O (centres undefined) do in these assays?
IL1B secr inh: -8; TDP1 inh: 0%; TGFb inhibitor: -24%; HepG2 tox: 2%; TDP1 cell CPT: 14µM*; TDP1 cell noCPT: inconclusive

What do the screens show for `O=C(Nc1ccc2oc(-c3ccc(Cl)c(Cl)c3)nc2c1)c1ncn[nH]1`?
IL1B secr inh: 10; TDP1 inh: -4%; TGFb inhibitor: 1%; HepG2 tox: -3%; TDP1 cell CPT: 5.2µM*; TDP1 cell noCPT: 5.2µM*

Results for O=[N+]([O-])c1cc([N+](=O)[O-])c(N2CCOCC2)cc1NCc1ccccc1 ?
IL1B secr inh: 28; TDP1 inh: 5%; TGFb inhibitor: inconclusive; HepG2 tox: -4%; TDP1 cell CPT: 8.2µM*; TDP1 cell noCPT: 18µM*

Results for CCCCCCN1C[C@@H](n2cc(-c3ccc(F)cc3)nn2)[C@H](O)C[C@@H]1c1ccccc1 ?
IL1B secr inh: -10; TGFb inhibitor: inconclusive; HepG2 tox: -41%; TDP1 cell CPT: inconclusive; TDP1 cell noCPT: 13µM*

How did O=[N+]([O-])c1ccc(N=Nc2ccc(O)c3ccccc23)cc1 do in these assays?
IL1B secr inh: -76*; TGFb inhibitor: inconclusive; HepG2 tox: 13µM*; TDP1 cell CPT: 15µM*; TDP1 cell noCPT: 2.6µM*

How did CC(C)NC(=O)C1CCCN(c2ncnc3onc(-c4ccc(F)cc4)c23)C1 (centres undefined) do in these assays?
TDP1 inh: -3%; TGFb inhibitor: 2%; HepG2 tox: -2%; TDP1 cell CPT: -5%; TDP1 cell noCPT: -20%

From PubChem BioAssay
